Source: PubChem BioAssay (EPA / NIEHS)
Results filed as inconclusive are left out. Active and inactive are the calls of the source. How the source made its calls, unless noted: active means hit-call score of the fitted dose curve at least 0.9, where 1 is the maximum; inactive means score below 0.9.

What was measured:
[1] = target: Retinoic acid receptor RXR-alpha (Homo sapiens) (UniProt P19793); test: OT_NURR1_NURR1RXRa_0480: Odyssey Thera (OT) 8-hour HEK293T Protein Complementation Assay for Nurr1/retinoid X receptor (RXR) (AID 2283385; active means hit-call score of the fitted dose curve at least 0.9, where 1 is the maximum)
Chain of Retinoic acid receptor RXR-alpha (Homo sapiens) (P19793 whole entry, looked up, the tested form may be a part): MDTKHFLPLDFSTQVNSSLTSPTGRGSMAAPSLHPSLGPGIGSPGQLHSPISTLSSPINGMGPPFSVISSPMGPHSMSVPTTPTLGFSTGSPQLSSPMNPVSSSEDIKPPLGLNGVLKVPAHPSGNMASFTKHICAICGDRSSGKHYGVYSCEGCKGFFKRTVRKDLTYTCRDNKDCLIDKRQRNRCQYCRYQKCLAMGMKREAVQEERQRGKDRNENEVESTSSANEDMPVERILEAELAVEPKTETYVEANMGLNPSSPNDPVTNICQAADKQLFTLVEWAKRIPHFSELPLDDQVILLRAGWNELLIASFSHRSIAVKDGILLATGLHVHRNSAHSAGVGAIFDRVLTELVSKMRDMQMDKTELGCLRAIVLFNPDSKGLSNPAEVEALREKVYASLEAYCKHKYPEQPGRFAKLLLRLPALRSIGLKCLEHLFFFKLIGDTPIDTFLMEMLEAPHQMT
Summary of the method: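 Compounds are applied to HEK293T cells carrying Nurr1 and RXRα linked to reporter fragments. After 8 h, fluorescence intensity reports heterodimer formation, with DMSO as baseline.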

[2] = target: Retinoic acid receptor RXR-alpha (Homo sapiens) (UniProt P19793); test: OT_NURR1_NURR1RXRa_1440: Odyssey Thera (OT) 24-hour HEK293T Protein Complementation Assay for Nurr1/retinoid X receptor (RXR) (AID 2283386; active means hit-call score of the fitted dose curve at least 0.9, where 1 is the maximum)
Summary of the method: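 Measured as fluorescence from a reconstituted split reporter, this 24 h HEK293T complementation assay scores compound-induced gain of Nurr1/RXRα association relative to DMSO.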

[3] = target: Peroxisome proliferator-activated receptor gamma (Homo sapiens) (UniProt P37231); test: OT_PPARg_PPARgSRC1_0480: Odyssey Thera (OT) 8-hour Protein-Complementation Assay for Peroxisome Proliferator-activated Receptor Gamma / SRC-1 Co-activator (AID 2283387; active means hit-call score of the fitted dose curve at least 0.9, where 1 is the maximum;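 further: nuclear to cytoplasmic split Venus YFP fluorescence ratio reporting PPARg SRC-1 interaction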)
Chain of Peroxisome proliferator-activated receptor gamma (Homo sapiens) (P37231 whole entry, looked up, the tested form may be a part): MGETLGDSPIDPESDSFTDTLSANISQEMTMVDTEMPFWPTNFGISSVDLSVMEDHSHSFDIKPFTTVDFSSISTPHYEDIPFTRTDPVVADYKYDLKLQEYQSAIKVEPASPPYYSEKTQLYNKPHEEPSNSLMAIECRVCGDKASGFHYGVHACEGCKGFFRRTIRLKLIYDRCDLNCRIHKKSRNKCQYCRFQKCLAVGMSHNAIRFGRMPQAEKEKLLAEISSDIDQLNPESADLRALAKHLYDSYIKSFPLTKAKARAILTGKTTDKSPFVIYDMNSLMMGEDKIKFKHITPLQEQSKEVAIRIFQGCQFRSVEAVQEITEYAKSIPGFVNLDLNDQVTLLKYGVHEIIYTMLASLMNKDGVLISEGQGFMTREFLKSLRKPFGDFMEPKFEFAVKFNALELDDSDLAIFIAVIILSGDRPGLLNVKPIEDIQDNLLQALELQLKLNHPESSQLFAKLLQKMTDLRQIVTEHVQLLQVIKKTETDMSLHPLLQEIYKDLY
Summary of the method: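 Split-YFP (IFP1/IFP2) PPARg/SRC-1 reporter, HEK293T, 37 °C, 5% CO2; 8 h compound; formaldehyde fix + Draq5; high-content imaging, N/C ratio, ≥350 cells/image, positive direction vs DMSO.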

[4] = read-out: Tumor necrosis factor receptor superfamily member 6 (Homo sapiens) (UniProt P25445); test: LTEA_HepaRG_FAS: Life Technologies and Expression Analysis (LTEA) Assay for Fas cell surface death receptor (FAS) using HepaRG (AID 2283447); conditions: mRNA level, 48 h; actives raise or lower the signal
Summary of the method: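 Differentiated HepaRG cells in serum-free induction medium were exposed 48 h to 8 half-log concentrations up to 100 uM in 0.5% DMSO, in duplicate. FAS mRNA was measured by qRT-PCR normalised to ACTB, GAPDH and POLR2A; bidirectional fit versus DMSO.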

[5] = read-out: Fatty acid synthase (Homo sapiens) (UniProt P49327); test: LTEA_HepaRG_FASN: Life Technologies and Expression Analysis (LTEA) Assay for Fatty Acid Synthase (FASN) using HepaRG (AID 2283448); conditions: mRNA level, 48 h; actives raise or lower the signal
Summary of the method: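 Transcript-level assay: HepaRG liver cells are treated for 48 h across an eight-point range topping at 100 uM, and FASN mRNA, normalized to three housekeeping genes, is compared with DMSO controls in both directions.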

[6] = read-out: Cyclin D2 (CCND2), CCND2 (gene 894); test: LTEA_HepaRG_CCND2: Life Technologies and Expression Analysis (LTEA) Assay for Cyclin D2 (CCND2) using HepaRG (AID 2283449); conditions: mRNA level, 48 h; actives raise or lower the signal;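 further: CCND2 transcript measured by TaqMan qRT-PCR and normalised to three housekeeping genes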
Summary of the method: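 Chemicals in 0.5% DMSO, eight half-log concentrations from 100 uM top, were applied in duplicate for 48 h to human HepaRG cells in serum-free induction medium. CCND2 mRNA by TaqMan qRT-PCR, normalised to ACTB/GAPDH/POLR2A; bidirectional fit versus DMSO.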

[7] = read-out: Cyclin Dependent Kinase Inhibitor 1A (CDKN1A), CDKN1A (gene 1026); test: LTEA_HepaRG_CDKN1A: Life Technologies and Expression Analysis (LTEA) Assay for Cyclin Dependent Kinase Inhibitor 1A (CDKN1A) using HepaRG (AID 2283450); conditions: mRNA level, 48 h; actives raise or lower the signal
Summary of the method: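 Cryopreserved HepaRG cells were plated and cultured 48 h, then switched to serum-free induction medium. Chemicals (eight half-log concentrations, top 100 uM, 0.5% DMSO) were applied for 48 h. Lysates underwent qRT-PCR for CDKN1A with housekeeping normalization.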

[8] = read-out: Cyclin D1 (CCND1), CCND1 (gene 595); test: LTEA_HepaRG_CCND1: Life Technologies and Expression Analysis (LTEA) Assay for Cyclin D1 (CCND1) using HepaRG (AID 2283451); conditions: mRNA level, 48 h; actives raise or lower the signal
Summary of the method: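 Human liver HepaRG line; 48 h dosing, 8 conc. ≤100 uM, 0.5% DMSO; TaqMan qRT-PCR mRNA, 3 housekeeping genes; bidirectional curve fit vs DMSO.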

[9] = read-out: catalase (CAT), CAT (gene 847); test: LTEA_HepaRG_CAT: Life Technologies and Expression Analysis (LTEA) Assay for catalase (CAT) using HepaRG (AID 2283452); conditions: mRNA level, 48 h; actives raise or lower the signal
Summary of the method: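 HepaRG cells in serum-free induction medium, 0.5% DMSO vehicle, exposed 48 h in duplicate over 8 half-log concentrations from 100 uM. CAT mRNA measured by qRT-PCR, normalized to ACTB, GAPDH, POLR2A; bidirectional fit versus DMSO.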

[10] = CEETOX_H295R_11DCORT: CeeTox H295R High-throughput Steroidogenesis Assay for 11-Deoxycortisol (11DCORT) (AID 2283432); conditions: actives raise or lower the signal
Summary of the method: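 Steroidogenesis in human H295R cells: 48 h chemical exposure after forskolin priming, 11-deoxycortisol measured by LC-MS/MS.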

[11] = CEETOX_H295R_OHPREG: CeeTox H295R High-throughput Steroidogenesis Assay for OH-Pregnenolone (OHPREG) (AID 2283434); conditions: actives raise or lower the signal
Summary of the method: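 H295R cells pre-stimulated 48 h with 10 uM forskolin, then exposed 48 h to chemical in 0.1% DMSO. 17alpha-hydroxypregnenolone in medium quantified by MTBE extraction and HPLC-MS/MS; bidirectional fit versus DMSO, viability checked by MTT.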

[12] = CEETOX_H295R_OHPROG: CeeTox H295R High-throughput Steroidogenesis Assay for OH-Progesterone (OHPROG) (AID 2283435); conditions: actives raise or lower the signal;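 on AC50: human adrenal H295R cells primed 48 h with 10 µM forskolin; 17alpha-hydroxyprogesterone secreted into medium measured by HPLC-MS/MS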
Summary of the method: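 Secreted 17alpha-hydroxyprogesterone is read by tandem MS from media of forskolin-primed H295R cells dosed with chemical for 48 h. Activity is fitted in both directions against DMSO baseline; cytotoxic concentrations are re-tested diluted.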

[13] = CEETOX_H295R_CORTISOL: CeeTox H295R High-throughput Steroidogenesis Assay for Cortisol (AID 2283438); conditions: actives raise or lower the signal;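 further: cortisol secreted into medium quantified by LC-MS/MS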
Summary of the method: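 Human adrenocortical H295R cells (passage ≤10) received test chemicals for 48 h after forskolin priming. Secreted cortisol was measured by LC-MS/MS.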

[14] = CEETOX_H295R_DOC: CeeTox H295R High-throughput Steroidogenesis Assay for DOC (AID 2283439); conditions: actives raise or lower the signal
Summary of the method: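 Secreted DOC was quantified from H295R media by HPLC-MS/MS after 48 h chemical exposure following 48 h forskolin (10 uM) prestimulation. Values were fitted in both directions relative to DMSO, the negative control and baseline.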

[15] = CEETOX_H295R_ESTRADIOL: CeeTox H295R High-throughput Steroidogenesis Assay for Estradiol (AID 2283440); conditions: actives raise or lower the signal;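 further: estradiol secreted into medium quantified by LC-MS/MS after dansyl derivatisation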
Summary of the method: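 Following OECD 456 with minor changes, H295R cells received 10 uM forskolin for 48 h and then test chemical for 48 h. Hormone output was read by HPLC-MS/MS, with cytotoxic concentrations diluted until MTT viability reached ≥70%.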

[16] = CEETOX_H295R_ESTRONE: CeeTox H295R High-throughput Steroidogenesis Assay for Estrone (AID 2283441); conditions: actives raise or lower the signal;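 further: estrone secreted into medium measured by LC-MS/MS after dansyl derivatization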;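 on AC50: human adrenal H295R cells prestimulated with forskolin for two days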
Summary of the method: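 H295R cells; 48 h forskolin (10 uM) prestimulation; 48 h compound exposure, 0.1% DMSO final. Medium estrone: MTBE extraction, dansyl derivatization, HPLC-MS/MS. Bidirectional fit vs DMSO.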

[17] = CEETOX_H295R_PROG: CeeTox H295R High-throughput Steroidogenesis Assay for Progesterone (PROG) (AID 2283442); conditions: actives raise or lower the signal
Summary of the method: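 Adrenal H295R line, forskolin-stimulated (10 uM, 48 h) before dosing. 48 h exposure, 0.1% DMSO vehicle. Secreted progesterone by reverse-phase HPLC with ESI+ MS/MS quantification; DMSO-normalised bidirectional curve fit.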

[18] = CEETOX_H295R_ANDR: CeeTox H295R High-throughput Steroidogenesis Assay for Androstenedione (ANDR) (AID 2283436); conditions: actives raise or lower the signal;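 further: human H295R adrenal cells exposed for 48 h with androstenedione measured in medium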
Summary of the method: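 H295R cells, following OECD 456 with minor changes, exposed to chemicals for 48 h. Androstenedione in the medium was quantified by HPLC-MS/MS after MTBE extraction. Fitting was bidirectional versus DMSO; chemicals were diluted until MTT viability was ≥70%.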

[19] = target: Peroxisome proliferator-activated receptor gamma (Homo sapiens) (UniProt P37231); test: OT_PPARg_PPARgSRC1_1440: Odyssey Thera (OT) 24-hour Protein-Complementation Assay for Peroxisome Proliferator-activated Receptor Gamma/ SRC-1 Co-activator (AID 2283388; active means hit-call score of the fitted dose curve at least 0.9, where 1 is the maximum;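 further: nuclear to cytoplasmic ratio of reconstituted Venus YFP fluorescence in fixed imaged cells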)
Summary of the method: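 Transient HEK293T, YFP fragments 1-158/159-239 (mutant IFP1/IFP2) fused to PPARg/SRC-1; 24 h dosing; fix 4% formaldehyde, Draq5; Opera imaging 488/635 nm; N/C ratio, gain vs DMSO.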

Chain of Fatty acid synthase (Homo sapiens) (P49327 whole entry, looked up): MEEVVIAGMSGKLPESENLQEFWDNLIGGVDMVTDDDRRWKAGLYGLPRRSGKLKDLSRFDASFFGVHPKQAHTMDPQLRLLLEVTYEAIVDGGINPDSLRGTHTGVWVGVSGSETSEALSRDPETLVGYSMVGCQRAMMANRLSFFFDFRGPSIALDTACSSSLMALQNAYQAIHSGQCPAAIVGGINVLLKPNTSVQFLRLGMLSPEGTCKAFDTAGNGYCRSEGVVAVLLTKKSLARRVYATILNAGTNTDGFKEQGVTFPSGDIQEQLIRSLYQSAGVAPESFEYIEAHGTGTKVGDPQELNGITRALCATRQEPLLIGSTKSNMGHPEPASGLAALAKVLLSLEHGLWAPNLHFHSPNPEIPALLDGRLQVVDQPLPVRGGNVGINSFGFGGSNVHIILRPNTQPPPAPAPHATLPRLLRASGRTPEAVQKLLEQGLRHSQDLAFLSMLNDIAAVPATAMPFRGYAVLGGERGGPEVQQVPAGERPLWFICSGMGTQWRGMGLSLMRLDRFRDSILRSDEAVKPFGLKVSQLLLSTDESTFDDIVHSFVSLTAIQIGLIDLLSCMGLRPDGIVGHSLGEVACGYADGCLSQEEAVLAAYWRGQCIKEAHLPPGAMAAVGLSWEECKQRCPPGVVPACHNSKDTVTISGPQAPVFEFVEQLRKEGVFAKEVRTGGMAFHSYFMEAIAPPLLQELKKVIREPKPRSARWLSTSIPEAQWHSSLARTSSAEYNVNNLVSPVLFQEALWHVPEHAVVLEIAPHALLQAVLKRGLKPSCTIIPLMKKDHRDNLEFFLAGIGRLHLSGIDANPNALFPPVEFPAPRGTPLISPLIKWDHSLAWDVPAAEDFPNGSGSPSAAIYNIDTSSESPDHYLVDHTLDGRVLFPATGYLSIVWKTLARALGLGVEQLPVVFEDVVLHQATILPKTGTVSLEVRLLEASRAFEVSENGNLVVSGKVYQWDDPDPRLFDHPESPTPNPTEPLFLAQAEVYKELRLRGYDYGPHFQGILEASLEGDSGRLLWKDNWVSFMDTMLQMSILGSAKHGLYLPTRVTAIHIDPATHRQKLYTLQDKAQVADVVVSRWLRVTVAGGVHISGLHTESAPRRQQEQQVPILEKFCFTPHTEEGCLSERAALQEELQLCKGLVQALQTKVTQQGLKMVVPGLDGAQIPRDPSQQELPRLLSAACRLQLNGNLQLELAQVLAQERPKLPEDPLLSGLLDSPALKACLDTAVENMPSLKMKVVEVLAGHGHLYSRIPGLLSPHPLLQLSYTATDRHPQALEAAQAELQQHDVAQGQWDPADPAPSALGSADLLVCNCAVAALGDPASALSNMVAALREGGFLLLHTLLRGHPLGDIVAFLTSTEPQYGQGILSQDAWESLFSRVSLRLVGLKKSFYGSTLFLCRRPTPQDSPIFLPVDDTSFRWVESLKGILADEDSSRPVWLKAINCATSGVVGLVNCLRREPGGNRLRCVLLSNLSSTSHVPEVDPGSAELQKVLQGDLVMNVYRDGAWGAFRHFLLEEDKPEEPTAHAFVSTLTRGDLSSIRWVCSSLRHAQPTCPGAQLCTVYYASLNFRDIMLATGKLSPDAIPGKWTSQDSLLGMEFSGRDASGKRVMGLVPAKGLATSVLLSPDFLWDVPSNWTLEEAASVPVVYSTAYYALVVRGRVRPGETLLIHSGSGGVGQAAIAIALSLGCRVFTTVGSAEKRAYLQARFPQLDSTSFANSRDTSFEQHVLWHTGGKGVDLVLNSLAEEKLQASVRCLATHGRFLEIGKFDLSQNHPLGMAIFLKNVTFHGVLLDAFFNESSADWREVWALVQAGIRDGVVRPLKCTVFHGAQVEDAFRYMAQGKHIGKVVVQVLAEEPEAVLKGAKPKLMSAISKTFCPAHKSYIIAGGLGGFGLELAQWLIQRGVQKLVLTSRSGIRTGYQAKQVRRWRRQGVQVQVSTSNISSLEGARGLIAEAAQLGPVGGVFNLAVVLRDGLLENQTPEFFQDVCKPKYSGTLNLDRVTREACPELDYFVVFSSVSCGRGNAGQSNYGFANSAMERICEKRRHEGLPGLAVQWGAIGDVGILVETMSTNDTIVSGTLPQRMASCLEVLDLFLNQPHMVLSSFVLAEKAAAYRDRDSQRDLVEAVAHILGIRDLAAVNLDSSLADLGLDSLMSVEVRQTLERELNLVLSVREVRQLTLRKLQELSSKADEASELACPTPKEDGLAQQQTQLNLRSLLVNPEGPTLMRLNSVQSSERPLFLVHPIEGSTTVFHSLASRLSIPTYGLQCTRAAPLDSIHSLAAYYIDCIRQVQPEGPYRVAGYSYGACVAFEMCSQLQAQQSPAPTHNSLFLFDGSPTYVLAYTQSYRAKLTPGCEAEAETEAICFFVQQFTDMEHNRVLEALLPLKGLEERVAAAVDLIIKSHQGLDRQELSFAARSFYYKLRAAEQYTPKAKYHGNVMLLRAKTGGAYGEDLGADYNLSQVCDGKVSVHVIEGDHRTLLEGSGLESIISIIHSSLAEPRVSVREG

Compound: NC(N)=O
- outcome [1]: inactive
- outcome [2]: inactive
- outcome [3]: inactive
- outcome [4]: inactive
- outcome [5]: inactive
- outcome [6]: inactive
- outcome [7]: inactive
- outcome [8]: inactive
- outcome [9]: inactive

Compound: OC(CCl)CCl
- outcome [1]: inactive
- outcome [2]: inactive
- outcome [3]: inactive
- outcome [4]: inactive
- outcome [5]: inactive
- outcome [6]: inactive
- outcome [7]: inactive
- outcome [8]: inactive
- outcome [9]: inactive

Compound: CNC(C)=O
- outcome [1]: inactive
- outcome [2]: inactive
- outcome [3]: inactive
- outcome [4]: inactive
- outcome [5]: inactive
- outcome [6]: inactive
- outcome [7]: inactive
- outcome [8]: inactive
- outcome [9]: inactive

Compound: C[C@@H](Oc1ccc(CNC(=O)c2cccnc2Oc2ccc3c(c2)OCO3)c(F)c1)C(=O)O
- outcome [1]: inactive
- outcome [2]: inactive
- outcome [3]: inactive
- outcome [10]: inactive
- outcome [11]: inactive
- outcome [12]: inactive
- outcome [13]: inactive
- outcome [14]: inactive
- outcome [15]: inactive
- AC50 [16]: 0.128 µM (active)
- outcome [17]: inactive
- outcome [4]: inactive
- outcome [5]: inactive
- outcome [6]: inactive
- outcome [7]: inactive
- outcome [8]: inactive
- outcome [9]: inactive

Compound: OCc1c[nH]c2ccccc12
- outcome [11]: inactive
- AC50 [12]: 15.8 µM (active)
- outcome [18]: inactive
- outcome [15]: inactive
- outcome [16]: inactive
- outcome [17]: inactive

Compound: OCC(CO)(CO)CO
- outcome [2]: inactive
- outcome [3]: inactive
- outcome [19]: inactive
- outcome [4]: inactive
- outcome [5]: inactive
- outcome [9]: inactive

Compound: CCCCCCCC/C=C\CCCCCCCC(=O)OC[C@@H](O)[C@H]1OC[C@H](O)[C@H]1O
- outcome [1]: inactive
- outcome [2]: inactive
- outcome [3]: inactive
- outcome [4]: inactive
- outcome [5]: inactive
- outcome [6]: inactive
- outcome [8]: inactive
- outcome [9]: inactive

Compound: OC[C@H]1O[C@@H]2O[C@H]3[C@H](O)[C@@H](O)[C@@H](O[C@H]4[C@H](O)[C@@H](O)[C@@H](O[C@H]5[C@H](O)[C@@H](O)[C@@H](O[C@H]6[C@H](O)[C@@H](O)[C@@H](O[C@H]7[C@H](O)[C@@H](O)[C@@H](O[C@H]1[C@H](O)[C@H]2O)O[C@@H]7CO)O[C@@H]6CO)O[C@@H]5CO)O[C@@H]4CO)O[C@@H]3CO
- outcome [1]: inactive
- outcome [2]: inactive
- outcome [3]: inactive
- outcome [19]: inactive
- outcome [4]: inactive
- outcome [5]: inactive
- outcome [6]: inactive
- outcome [8]: inactive
- outcome [9]: inactive

Compound: O=c1[nH]cnc2c1ncn2[C@H]1CC[C@@H](CO)O1
- outcome [1]: inactive
- outcome [2]: inactive
- outcome [3]: inactive
- outcome [4]: inactive
- outcome [5]: inactive
- outcome [6]: inactive
- outcome [8]: inactive
- outcome [9]: inactive

Compound: CCCCCCCCCCCCCCCCOS(=O)(=O)O
- outcome [1]: inactive
- outcome [2]: inactive
- outcome [3]: inactive
- outcome [19]: inactive
- outcome [4]: inactive
- outcome [5]: inactive
- outcome [6]: inactive
- outcome [8]: inactive
- outcome [9]: inactive
